Results filed as inconclusive are left out. A call without a number means that no potency is given here. The source made the active and inactive calls. Unless noted, calls follow the shape of the full dose curve.
Potency is read from the fitted curve at half-maximal effect.

Tested on in the first assay: not listed separately
Put plainly: qHTS assay to identify small molecule agonists of the estrogen related receptor (ERR) signaling pathway (AID 1224820; active = well fitted activation curve with a large enough effect in the repeat runs). As to conditions: ERR reporter cell line, luciferase agonist mode; series mostly up to 46.1 µM. Put shortly: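 Quantitative HTS of the LOPAC library used NTP ERR reporter cells treated 18 h at 37 C. Signal is luminescence after One-Glo addition and a 30 min room-temperature incubation.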
Background: Quantitative high-throughput screening tests each substance at several concentrations.
For the compound `O=C1NC(=O)c2cc(Nc3ccccc3)c(Nc3ccccc3)cc21`, the Potency entry was “inactive”.

On to `Cn1c(=O)c2c(nc(/C=C/c3cccc(Cl)c3)n2C)n(C)c1=O`, for which the Potency result was “inactive”.

On to `C[C@@H](NCCc1ccc(O)cc1)[C@@H](O)c1ccc(O)cc1`, for which the Potency entry is “inactive”.

Turning to `O=C1/C(=C/c2ccsc2)CC/C1=C\c1cccs1`, the Potency is 24.6 µM (active).

For the compound `CC[C@@H](C)[C@H]1O[C@]2(CC[C@@H]1C)C[C@@H]1C[C@@H](C/C=C(\C)[C@@H](O[C@H]3C[C@H](OC)[C@@H](O[C@H]4C[C@H](OC)[C@@H](O)[C@H](C)O4)[C@H](C)O3)[C@@H](C)/C=C/C=C3\CO[C@@H]4[C@H](O)C(C)=C[C@@H](C(=O)O1)[C@]34O)O2`, the Potency result was “inactive”.

For the compound `Nc1ncnc2c1c(-c1ccc(Oc3ccccc3)cc1)cn2C1CCCC1`, the Potency entry was “inactive”.

As to `CCCCC[C@H](CC(=O)NO)C(=O)N[C@H](C(=O)N1CCC[C@H]1CO)C(C)C`, the Potency entry is “inactive”.

Take `N[C@H](CO)C(=O)O`: the Potency result is “inactive”.

As for `C[N+](C)(C)CC=O`, the Potency entry was “inactive”.

As to `CC(=O)N[C@H](C(=O)O)C(C)(C)SN=O`, the Potency result is “inactive”.

Consider `O=C1OC(=O)C2C3CCC(O3)C12` (stereo unspecified), for which the Potency result is “inactive”.

As for `O=c1cc(-c2ccccc2)oc2c(O)c(O)ccc12`, the Potency entry was “inactive”.

For another assay, the system named is estrogen-related receptor alpha (ERRalpha) with PGC-1alpha coactivator, human. Put plainly: qHTS assay to identify small molecule antagonists of the estrogen related receptor signaling pathway with the pleiotropic PPARgamma coactivator (PGC) (AID 1224821). Also: nearly all actives have a fitted effect of over 50% in size. As to conditions: ERR/PGC reporter cell line, luciferase, antagonist mode; series mostly up to 46.1 µM. The essentials:
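Quantitative HTS for antagonism: PGC/ERR cells received compounds after 6 h attachment and were incubated 18 h at 37 C, with luminescence (One-Glo) as the endpoint.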
As for `CC(N)(Cc1ccc(O)cc1)C(=O)O` (stereo unspecified), the Potency result is “inactive”.

Regarding `NC/C=C\C(=O)O`, the Potency result is “inactive”.

With `Fc1ccc(C(OCCCc2cnc[nH]2)c2ccc(F)cc2)cc1`, the Potency was 10.2 µM (active).

With `COCc1nc2c([nH]1)c(=O)n(C)c(=O)n2CC(C)C`, the Potency result is “inactive”.

As to `O=C(/C=C/c1ccc(O)c(O)c1)OCCc1ccccc1`, the Potency result was “inactive”.

As for `O=C1NC(=O)/C(=C/c2ccc(-c3ccc(F)cc3O)o2)S1`, the Potency entry is “inactive”.

Consider `CCOC(=O)C1=C(O)C(=O)N(Cc2ccccc2)C1`, for which the Potency result was “inactive”.

As for `C=CCc1cccc(/C=N/NC(=O)CN2CCN(Cc3ccccc3)CC2)c1O`, the Potency entry is “inactive”.

As to `COC1(C2=NCCN2)COc2ccccc2O1` (stereo unspecified), the Potency entry is “inactive”.

As for `O=C(OCCN1CCOCC1)C1(c2ccccc2)CCCCC1`, the Potency result is “inactive”.

Regarding `O=C1c2ccccc2C(=O)c2c(NCCc3ccc(O)cc3)ccc(NCCc3ccc(O)cc3)c21`, the Potency result is “inactive”.

For `Cn1c(=O)c(-c2c(Cl)cccc2Cl)cc2cnc(Nc3ccc(N4CCOCC4)cc3)nc21`, the Potency entry is “inactive”.

Take `COc1ccc(/C=C2\COc3ccc(C)cc3C2=O)cc1O`: the Potency entry was “inactive”.

On to `N=c1ccn2c(n1)O[C@H]1C(O)[C@@H](CO)O[C@H]12` (stereo partly specified), for which the Potency entry was “inactive”.

On to `CC(=O)N[C@@H](Cc1c[nH]c2ccccc12)C(=O)OCc1cc(C(F)(F)F)cc(C(F)(F)F)c1`, for which the Potency entry is “inactive”.

`CCNC(=O)[C@H]1O[C@@H](n2cnc3c(N)nc(NCCc4ccc(CCC(=O)O)cc4)nc32)[C@H](O)C1O` (stereo partly specified): the Potency entry is “inactive”.

For `Cc1ccc(S(=O)(=O)/C=C/C#N)cc1`, the Potency entry was “inactive”.

As for `CC1(C)CCC2=C(O1)c1ccccc1C(=O)C2=O`, the Potency was 13.3 µM (active).

Regarding `Cc1cccc(-c2[nH]c(C(C)(C)C)nc2-c2ccc3nccnc3c2)n1`, the Potency was 6.94 µM (active).

On to `OCC1O[C@H]([S-])C(O)[C@@H](O)[C@@H]1O.[Au+]` (stereo partly specified), for which the Potency was 5.11 µM (active).

Regarding `NOCC(=O)O`, the Potency result is “inactive”.

Turning to `CCN(CC)CCOc1ccc(Nc2ncc3cc(-c4c(Cl)cccc4Cl)c(=O)n(C)c3n2)cc1`, the Potency entry is “inactive”.

As to `CN(C)C(=O)/N=N/C(=O)N(C)C`, the Potency entry is “inactive”.

As for `N#C/C(=C\c1ccc(O)c(O)c1)C(=O)NCCc1ccccc1`, the Potency entry is “inactive”.

Turning to `CC[C@@H]1Cc2cc(O)ccc2C2=C1c1ccc(O)cc1C[C@H]2CC`, the Potency is 15 µM (active).

As to `COc1ccc2c(c1)c(CC(=O)O)c(C)n2C(=O)c1ccccc1`, the Potency entry is “inactive”.

In the case of `COCCOc1cc2nc[nH]c(=O)c2cc1OCCOC`, the Potency result was “inactive”.

`N=c1c[n+](N2CCOCC2)[n-]o1`: the Potency entry was “inactive”.

As for `O=C1NC(=O)c2cc(Nc3ccccc3)c(Nc3ccccc3)cc21`, the Potency is 20.3 µM (active).

Turning to `Cn1c(=O)c2c(nc(/C=C/c3cccc(Cl)c3)n2C)n(C)c1=O`, the Potency entry was “inactive”.

`C[C@@H](NCCc1ccc(O)cc1)[C@@H](O)c1ccc(O)cc1`: the Potency result was “inactive”.

`O=C1/C(=C/c2ccsc2)CC/C1=C\c1cccs1`: the Potency result is “inactive”.

As for `CC[C@@H](C)[C@H]1O[C@]2(CC[C@@H]1C)C[C@@H]1C[C@@H](C/C=C(\C)[C@@H](O[C@H]3C[C@H](OC)[C@@H](O[C@H]4C[C@H](OC)[C@@H](O)[C@H](C)O4)[C@H](C)O3)[C@@H](C)/C=C/C=C3\CO[C@@H]4[C@H](O)C(C)=C[C@@H](C(=O)O1)[C@]34O)O2`, the Potency was 16.8 µM (active).

`Nc1ncnc2c1c(-c1ccc(Oc3ccccc3)cc1)cn2C1CCCC1`: the Potency entry is “inactive”.

These data come from PubChem BioAssay (Tox21).
